# Reference: PubChem BioAssay (EPA / NIEHS)
# Active and inactive are the calls of the source. The calls were made as follows: active = hit-call score of the fitted dose curve at least 0.9, where 1 is the maximum; inactive = score below 0.9.
# Read-out: Monokine induced gamma interferon (MIG), CXCL9 (gene 4283)
# Assay: BSK_BE3C_MIG: BioMAP Diversity Plus: BE3C Assay for Monokine induced gamma interferon (MIG) Biomarker Activity (AID 2283035)
# Conditions: primary human bronchial epithelial cells; actives raise or lower the signal
# Protocol: BSK_BE3C is a cell-based, multiplexed-readout assay that uses bronchial epithelial cell, a human lung primary cell, with measurements taken at 24 hours after chemical dosing in a 96-well plate.BSK_BE3C_MIG is an assay component measured in the BSK_BE3C assay. It measures MIG antibody related to regulation of gene expression using ELISA technology.Data from the assay component BSK_BE3C_MIG was analyzed into 1 assay endpoint. This assay endpoint, BSK_BE3C_MIG, was analyzed with bidirectional fitting relative to DMSO as the negative control and baseline of activity. Using a type of binding reporter, gain or loss-of-signal activity can be used to understand changes in the signaling as they relate to the gene CXCL9. Furthermore, this assay endpoint can be referred to as a primary readout, because this assay has produced multiple assay endpoints where this one serves a signaling function. To generalize the intended target to other relatable targets, this assay endpoint is annotated to the cytokine intended target family, where the subfamily is chemotactic factor.
# The levels of cell surface (or secreted, indicated by the prefix "s") biomarker endpoints were measured by ELISA. Overt cytotoxicity to cells in confluent adherent cultures (all systems other than the BT system) was assessed by measuring total protein levels using sulforhodamine B (SRB) staining in parallel cultures at the time of biomarker measurements, indicated as SRB endpoints. For proliferation assays for adherent cell types, individual cell types are cultured at sub-confluence and relative cell numbers quantified by SRB staining at time points optimized for each system (48 h: 3C and CASM3C systems; 72 h: BT and HDF3CGF systems; 96 h: SAg system). SRB was performed by staining cells with 0.1% SRB after fixation with 10% TCA and reading wells at 560 nm.Viability and proliferation of PBMC (T cells) was quantified by Alamar Blue reduction for the SAg and BT systems. For PBMC viability (referred to as PBMC Cytotoxicity within the assay endpoint names), cells were plated (75,000/well in a 96-well plate) and then chemical samples added for 1 h before addition of activators, SEB and TSST-1 (20 ng/mL final concentration each). Cells were incubated for 90 h. Then, Alamar Blue (20 uL/well) (Invitrogen, Cat DAL1100) was added for 6 h, and the plates were read with a fluorescence microplate reader at 546/580 nm (excitation/emission). For PBMC proliferation, cells were plated and activated as above but incubated for only 16 h prior to addition of Alamar Blue. Plates were read after 6 h.
SMILES,outcome,AC50
O=C(O)[C@H](O)[C@@H](O)C(=O)O,inactive,
CNC(C)=O,inactive,
FC(F)=C(F)C(F)(F)C(F)(F)C(F)(F)C(F)(F)C(F)(F)C(F)(F)F,inactive,
O=S(=O)(O)c1ccc(N=Nc2c(O)ccc3cc(S(=O)(=O)O)ccc23)cc1,inactive,
NCC(F)(F)C(F)(F)C(F)(F)C(F)(F)F,inactive,
Cc1cccc(O)c1C,inactive,
OCCNCCO,inactive,
Cc1ncc([C@@H](CCCCCCc2ccc3c(n2)NCCC3)CC(=O)O)cn1,inactive,
OC[C@H]1O[C@@](CO)(O[C@H]2O[C@H](CO)[C@@H](O)[C@H](O)[C@H]2O)[C@@H](O)[C@@H]1O,inactive,
CCN(CC)C(=S)SSC(=S)N(CC)CC,,32.3 µM (active)
CC[C@H](C)C(=O)O[C@H]1C[C@H](O)C=C2C=C[C@H](C)[C@H](CC[C@@H](O)C[C@@H](O)CC(=O)O)[C@H]21,inactive,
FC(F)(F)COC(OCC(F)(F)F)OCC(F)(F)F,inactive,
O=C(Cl)C(F)(F)C(F)(F)C(F)(F)C(=O)Cl,inactive,
S=P(N1CC1)(N1CC1)N1CC1,inactive,
COCc1nnc(-c2ccc[n+]([O-])c2)n1-c1c(Cl)c(Cl)cc2[nH]c(=O)c(=O)[nH]c12,inactive,
CC(C)C(=O)Nc1ccc([N+](=O)[O-])c(C(F)(F)F)c1,inactive,
CCc1ccc(O)c(C(C)(C)C)c1,inactive,
CCOC(N)=O,inactive,
O=C(O)c1cccc(C[C@@H]2COc3ccc(OCc4nc5cc(F)ccc5s4)cc3[C@@H]2O)c1,inactive,
OCc1ccccc1,inactive,

SMILES,outcome,AC50
NNC(=O)c1ccncc1,inactive,
O=C1CN(N=Cc2ccc([N+](=O)[O-])o2)C(=O)N1,inactive,
OCc1c[nH]c2ccccc12,inactive,
OCC(CO)(CO)CO,inactive,
C=CN1CCCC1=O,inactive,
CC(=O)c1ccccc1,inactive,
CC1(C)C(=O)N(Cl)C(=O)N1Cl,inactive,
CCn1nc(C)c2c1C(=O)NCC(c1ccc(O)cc1)=N2,inactive,
CC(C)CCCCCCOC(=O)C1CCCCC1C(=O)OCCCCCCC(C)C (stereo not given),inactive,
NC(N)=O,inactive,
COS(C)(=O)=O,inactive,
OC(O)(C(F)C(O)(O)C(F)(F)F)C(F)(F)F,inactive,
O=C(NO)C1(NS(=O)(=O)c2ccc(Oc3ccc(F)cc3)cc2)CCOCC1,inactive,
OC(CCl)CCl,inactive,
OCCOCCOCCO,inactive,
c1ccc(C(O[C@@H]2CCCN(CCc3ccc4c(c3)OCO4)C2)c2ccccc2)cc1,inactive,
CCCCCCCCN(C)C,inactive,
O=S(=O)(O)CCC(F)(F)C(F)(F)C(F)(F)C(F)(F)C(F)(F)C(F)(F)F,inactive,
C[C@]12C=CC(=O)C=C1CC[C@H]1[C@@H]3C[C@@H](O)[C@](O)(C(=O)CO)[C@@]3(C)C[C@H](O)[C@@]12F,inactive,
NC(=O)N(O)[C@@H]1COc2cc(OCc3ccccc3)ccc21,inactive,
